The supplement of paper PMC7156485
± gives the standard deviation of the averaged measurements.

What was measured:
Conditions in all cases: concentration: 10 µM; 24 h
[1] = system: HCC1569; assay: cell number relative to DMSO (% of DMSO); higher = more cells (less growth inhibition / toxicity)
Summary of the method: (§1)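 After 24 h at 37 °C with compounds at 10 µM, in triplicate, HCC1569 and TDF cells were fixed with 3.7% formaldehyde. Immunostaining used a rabbit anti-H1.0 antibody and an AlexaFluor 647 secondary, with DAPI, and six fields per well were imaged at ×10. H1.0 nuclear intensity or cell number is presented as percent of the plate control, from the median of replicates, with HCC1569 values smoothed for positional effects.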

[2] = system: TDF; assay: as above
Summary of the method: as §1

[3] = system: TDF; assay: H1.0 immunofluorescence intensity relative to DMSO (% of DMSO); higher = stronger H1.0 induction, active = 120 or more
Summary of the method: as §1

[4] = system: HCC1569; assay: H1.0 immunofluorescence intensity relative to DMSO (% of DMSO); higher = stronger H1.0 induction, active = 140 or more
Summary of the method: as §1
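For H1.0 immunofluorescence intensity relative to DMSO in this document: TDF is a line of transformed human dermal fibroblasts of mesenchymal origin.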
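For cell number relative to DMSO in this document: TDF denotes transformed human dermal fibroblasts of mesenchymal origin.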

SMILES | cell number [1] | cell number [2] | H1.0 immunofluorescence intensity [3] | H1.0 immunofluorescence intensity [4]
C=C1C(=CC=C2CCCC3(C)C2CCC3C(C)CCCC(C)(C)O)CC(O)CC1O (configuration not stated) [1,25-Dihydroxyvitamin D3] | 104 | 106 | 95.2 (inactive) | 98.6 (inactive)
O=C(O)CCCC=CCC1C2CCC(O2)C1CNNC(=O)Nc1ccccc1 (configuration not stated) | 102 | 103 | 92.8 (inactive) | 99.7 (inactive)
CC(=O)OC1(C(C)=O)CCC2C3C=C(Cl)C4=CC(=O)C5CC5C4(C)C3CCC21C (configuration not stated) [Cyproterone Acetate] | 107 | 93.8 | 103 (inactive) | 99.8 (inactive)
CC(C)=CCCC(C)=CCOc1ccc2ccc(=O)oc2c1 [Auraptene] | 105 | 103 | 103 (inactive) | 97.1 (inactive)
CC(C)NCC(O)COc1cccc2ccccc12 (stereo not drawn) [Propranolol S(-)] | 102 | 104 | 102 (inactive) | 101 (inactive)
CC(C)n1cnc2c(NCc3ccccc3)nc(NCCCO)nc21 [Bohemine] | 91.4 | 87.5 | 100 (inactive) | 106 (inactive)
Nc1c(Br)cc(Br)cc1CNC1CCC(O)CC1 (configuration not stated) [Ambroxol] | 104 ± 5.2 | 109 ± 5.6 | 100 (inactive) | 103 (inactive)
C[n+]1ccccc1CC(=O)c1ccc(Br)cc1.[I-] [2-[2-(4-bromophenyl)-2-oxoethyl]-1-methylpyridinium iodide] | 98.7 | 87.6 | 96.4 (inactive) | 97.5 (inactive)
COc1cc(-c2oc3cc(O)cc(O)c3c(=O)c2OC2OC(CO)C(O)C(O)C2O)cc(OC)c1O (configuration not stated) [Syringetine-3-glucoside] | 102 | 93 | 101 (inactive) | 90.4 (inactive)
COc1cc(O)c2c(c1)oc(=O)c1c3cc(O)c(O)cc3oc21 [Wedelolactone] | 91.7 | 74.8 | 101 (inactive) | 91.6 (inactive)
CN(C(=O)CCCOc1ccc2[nH]c(=O)ccc2c1)C1CCCCC1 [Cilostamide] | 100.9 ± 0.88 | 109 ± 5 | 96.9 (inactive) | 98.1 (inactive)
O=c1c(O)c(-c2cc(O)c(O)c(O)c2)oc2cc(O)cc(O)c12 [Myricetin] | 102 ± 3.7 | 101 ± 3.9 | 88.4 (inactive) | 91.7 (inactive)
CCCCCC(O)C=CC=CC=CC(O)CC=CCCCC(=O)O [8(S),15(S)-DIHETE all trans] | 103 | 96.5 | 92.4 (inactive) | 101 (inactive)
Cn1cnc2cc3c(Nc4cccc(Br)c4)ncnc3cc21 | 92.4 | 114 | 79.6 (inactive) | 117 (inactive)
O=C(CCCN1CCC(O)(c2cccc(C(F)(F)F)c2)CC1)c1ccc(F)cc1 [Trifluperidol] | 100 | 95.7 | 97.3 (inactive) | 102 (inactive)
C#Cc1cccc(Nc2ncnc3cc(OCCOC)c(OCCOC)cc23)c1 [Erlotinib] | 94.8 ± 8 | 94.5 ± 3.9 | 91.3 (inactive) | 108 (inactive)
COc1cc2ncnc(N3CCN(C(=O)Nc4ccc(Oc5ccccc5)cc4)CC3)c2cc1OC [PDGF Receptor Tyrosine Kinase Inhibitor III] | 72.2 | 62.2 | 102 (inactive) | 215 (active)
CCN(CC)C(C)C(=O)N1c2ccccc2Sc2ccccc21.Cl (stereo not drawn) [10-(alpha-Diethylaminopropionyl)-phenothiazine hydrochloride] | 93.7 | 99 | 98.5 (inactive) | 85.9 (inactive)
CN1C(CC(=O)c2ccccc2)CCCC1CC(O)c1ccccc1 (configuration not stated) [Lobeline] | 103 | 102 | 94.9 (inactive) | 99.8 (inactive)
CCCCCCCCCCCCCCCCn1cc[n+](Cc2ccccc2)c1C.[I-] | 99.1 | 103 | 103 (inactive) | 106 (inactive)
CC(=O)Oc1ccc(C(c2ccc(OC(C)=O)cc2)c2ccccn2)cc1 [Bisacodyl] | 94.2 | 102 | 86.4 (inactive) | 125 (inactive)
CCN1CCCC1CNC(=O)c1c(OC)ccc(I)c1O (configuration not stated) | 106 | 91 | 96.7 (inactive) | 88.1 (inactive)
COC(=O)C1=C(C)NC(C)=C(C(=O)OC)C1c1ccccc1[N+](=O)[O-] [Nifedipine] | 99.06 ± 0.47 | 102 ± 7 | 94.7 (inactive) | 104 (inactive)
